Measured values published in PubChem BioAssay AID777 (Sanford-Burnham Center for Chemical Genomics, 2007).
Among all 96,000 compounds or so, about 19,000 (20%) were called active. A selection follows. Unmarked numbers belong to inactive results.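 Rule for the calls: active = blocking of liver enzyme CYP2C9 beyond about 50% at 5 µM (limit read from the data); inactive = the rest.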

Target: Cytochrome P450 2C9 (Homo sapiens) (UniProt P11712)
Experiment: blockers of cytochrome P450 2C9 activity – biochemical, luminescence, ADME assay, primary screen (AID 777)
Conditions: CYP2C9 Supersomes, luciferin-H conversion, at 5 µM, active compounds read high

Chain of Cytochrome P450 2C9 (Homo sapiens) (P11712 whole entry, looked up): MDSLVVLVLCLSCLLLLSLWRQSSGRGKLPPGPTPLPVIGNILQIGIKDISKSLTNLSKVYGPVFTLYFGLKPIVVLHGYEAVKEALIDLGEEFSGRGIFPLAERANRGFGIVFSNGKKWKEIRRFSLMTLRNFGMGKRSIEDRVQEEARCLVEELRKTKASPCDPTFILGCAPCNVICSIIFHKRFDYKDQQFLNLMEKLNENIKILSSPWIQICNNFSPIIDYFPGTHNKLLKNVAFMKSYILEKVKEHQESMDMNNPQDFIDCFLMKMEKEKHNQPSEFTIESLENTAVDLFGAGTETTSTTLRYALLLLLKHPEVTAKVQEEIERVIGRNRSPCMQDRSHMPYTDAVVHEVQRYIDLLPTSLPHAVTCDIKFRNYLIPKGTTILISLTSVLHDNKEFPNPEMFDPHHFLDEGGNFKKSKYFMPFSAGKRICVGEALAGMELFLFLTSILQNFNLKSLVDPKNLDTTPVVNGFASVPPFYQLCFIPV

Compound	inhibition
COc1ccc(Oc2coc3cc(OC(=O)c4cncc(Br)c4)ccc3c2=O)cc1	-54.5%
Nn1cnnc1N/N=C/c1cc([N+](=O)[O-])c(Cl)cc1Cl	16.5%
Cc1ccc(N2C(=O)C(Cc3ccccc3)NC2=S)cc1 (centres undefined)	78.4% (active)
COc1cccc(OCc2cc(/C=N/NC(=O)c3nc(Cl)c(Cl)c(N)c3Cl)ccc2OC)c1	84% (active)
CC(C)CCNc1nc(N2CCCC2)c2c(c1C#N)CCN(C)C2	69.7% (active)
Fc1ccc(N2N=C(c3cccs3)CC2c2ccco2)c(F)c1 (centres undefined)	15.7%
O=C(O)c1cccnc1NC1CCCC1	4.1%
COc1ccccc1-c1nc(C#N)c(N2CCC(C(N)=O)CC2)o1	-9.8%
Cn1c(C(=O)N2CCC(C(N)=O)CC2)cc2c(=O)n(C)c3ccccc3c21	-6.8%
O=C(Nn1cc(C(=O)N2CCN(c3ccccc3F)CC2)c2ccccc2c1=O)c1cnccn1	20.7%
Brc1cnc(N2CCCC2)nc1N1CCCCC1	-15.1%
Cc1no[n+]([O-])c1COc1ccccc1/C=C1\NC(=S)NC1=O	30.2%
CCOc1nnc(C)c2c(C)n(-c3cccc(Cl)c3)nc12	28.6%
COc1cc(C2C(C#N)=C(N)Oc3n[nH]c(-c4ccccn4)c32)cc(OC)c1OC (centres undefined)	-6.2%
CCOc1ccc(N=Cc2c(O)n(-c3cccc(C)n3)c(=O)c3ccccc23)cc1	18%
c1ccc(CCn2nnnc2CN2CCN(C3CCCC3)CC2)cc1	-1.3%
O=c1[nH]c(CSc2ncc(-c3ccc(F)cc3)n2Cc2ccco2)nc2ccccc12	21.2%
Cc1ccc2c(c1)-c1c(ssc1=S)C(C)(C)N2C(=O)CN1C(=O)c2ccccc2C1=O	80.6% (active)
COc1ccc(CNc2ccc3c(c2)CCC3)cc1OC	7.2%
CSC1=NCCN1C(=O)c1ccc(S(=O)(=O)N2CCOCC2)cc1	0.8%
Cc1ccc(C2=CSC3=NS(=O)(=O)CCN23)cc1C	-9.4%
CCOC(=O)N1CCC(NC(=O)Cn2cc3c(n2)CCCCC3)CC1	-10.8%
Cc1cc(=O)oc2cc(NC(=O)C3CC(=O)N(Cc4ccccc4)C3)ccc12 (centres undefined)	10.4%
O=C(NCc1ccco1)c1nc2ncccn2n1	-9.7%
Nc1nc(SCc2ccccc2Cl)n[nH]1	-6.7%

Compound	inhibition
O=C(OCc1cn(-c2ccc(Cl)c(Cl)c2)nn1)c1ccccc1Cl	-32.3%
CC(C)(C)c1ccc(C(=O)NNC(=O)Cc2ccccc2)cc1	6.1%
CC1CCC(NC(=O)c2ccc(N3CCCC3=O)cc2)CC1 (centres undefined)	5.2%
Cc1nn(CCOc2ccccc2)c(=O)n1-c1ccccc1F	-10%
CN1CCN(S(=O)(=O)c2ccc(N3CCN(S(=O)(=O)c4cccs4)CC3)nc2)CC1	49.3%
CCCC(=O)Nc1ccc2c(c1)nc1n2CCSC1	3.2%
Cc1ccccc1-c1nc(CS(=O)(=O)CC(=O)N2CCc3ccccc3C2)c(C)o1	72.4% (active)
Cn1c(Cn2nnc3ccccc32)nnc1SCC(=O)c1ccccc1F	28.6%
CC(=O)Cc1nsc(NC(=O)c2csc3c2CCCC3)n1	30%
CCOC(=O)C1CCCN(C(=O)C2CCN(c3nnc(-n4cccc4)s3)CC2)C1 (centres undefined)	25.6%
CC(NC(=O)CSc1nc2c(cc1C#N)CN(C)CC2)c1ccccc1 (centres undefined)	74.5% (active)
CCOC(=O)C1CCN(C(=O)C2CCN(S(=O)(=O)CC)CC2)CC1	-14.3%
O=C(Cc1ncc(C(F)(F)F)cc1Cl)Nc1cccc(Br)c1	24.9%
CCOC(=O)c1ccc(N2C(=O)CC(N3CCC(C(=O)OCC)CC3)C2=O)cc1 (centres undefined)	38.3%
CCN(CC)Cc1cc(C(C)=O)ccc1O	-7.4%
CCOc1ccc(C(=O)N(Cc2ccc(N(C)C)cc2)C2CCS(=O)(=O)C2)cc1 (centres undefined)	65.3% (active)
O=C(CSc1ncn[nH]1)Nc1ccnc2ccccc12	35.2%
CCN1CCc2c(C#N)c(NCc3ccccc3)nc(NCCO)c2C1	35.5%
Cc1ccc(Cn2ccc(NC(=O)c3cc(C(C)C)on3)n2)cc1	97.5% (active)
Cc1cc(C)c2nc(NC(=O)C3CCCO3)sc2c1 (centres undefined)	28.3%
Fc1ccc2nc(-c3ccccc3)nc(SCc3nnc(-c4ccccc4)o3)c2c1	76.7% (active)
O=C(CSCc1ccc(Cl)cc1)N1CCCCC1	-83.2%
CCOC(=O)N1CCC(NC(=O)c2cnn3ccccc23)CC1	9.8%
COc1ccc(C)cc1N(C)C(=O)c1coc(=O)c2ccccc12	33.1%
O=C(COC(=O)c1ccccc1C(=O)c1ccccc1)c1ccco1	90.4% (active)

Compound	inhibition
COC(=O)Nc1ncc(CN2C(=O)c3ccccc3C2=O)s1	-12%
CCCc1nc2ccccc2c(C(=O)OCc2nnc(-c3cc(OC)c(OC)c(OC)c3)o2)c1CC	67.5% (active)
O=c1ccc2cc(S(=O)(=O)N3CCN(c4ccccc4)CC3)ccc2o1	5.5%
O=C1C(Cl)=C(N2CCOCC2)C(=O)N1c1ccccc1	5%
Cc1ccc(NC(=S)NCCN2CCOCC2)cc1	-12.4%
O=C(/C=C/c1ccc(Cl)cc1Cl)c1cccnc1	14.7%
CCOc1ccc(N(CC(=O)NC2CCCCCC2)S(=O)(=O)c2c(C)[nH]c(=O)[nH]c2=O)cc1	1.3%
COc1ccc(NC(=O)Nc2cccc3cccnc23)cc1	-39.1%
C=CCn1c(=S)[nH]c2nc3c(cc2c1=O)COC(C)(C)C3	31.2%
NC(=O)COc1ccc2c3c(c(=O)oc2c1)CCCCC3	-7.4%
COC(=O)CN(c1cccc(C(C)=O)c1)S(C)(=O)=O	40.7%
COc1ccc(CCNC(=O)CCCCn2c(=O)[nH]c3ccccc3c2=O)cc1OC	68.4% (active)
COc1cccc(N(CC(=O)Nc2cccc(N(C)S(C)(=O)=O)c2)S(C)(=O)=O)c1	57.7% (active)
O=C(CSc1nc(C2CC2)nc2ccccc12)Nc1ccc2c(c1)OCCO2	40.1%
CC(=O)NS(=O)(=O)c1ccc(NC(=S)NC(=O)C(C)(C)C)cc1	-22.1%
CCn1c(/C=C/c2ccc([N+](=O)[O-])o2)nc2ccccc2c1=O	-18%
O=C(CCc1ccccc1)NCc1cccnc1	15.7%
CC(C)Cc1ccc(S(=O)(=O)N2CCN(C(=O)c3ccco3)CC2)cc1	17%
COc1ccc(-c2nnc(SCC(=O)c3ccco3)n2-c2ccccc2)cc1	-14.6%
CCCCCNC(=O)Cc1ccc(OC)cc1	14.9%
COC(=O)c1c(-c2cccs2)csc1NC(=O)CSc1ncnc2sc(C)c(C)c12	76.2% (active)
COC(=O)c1ccccc1NC(=O)CN(Cc1ccccc1)S(C)(=O)=O	27.6%
COc1ccc(/C(N)=N/OC(=O)Oc2ccccc2)cc1	21.5%
Cc1ccc(C)c(S(=O)(=O)n2cnc3ccccc32)c1	-14.6%
COc1cccc2c1OCC(C(=O)NCc1ccc(Cl)cc1Cl)=C2	-17.7%

Compound	inhibition
Cc1ccc(S(=O)(=O)N(CC(=O)N/N=C/c2ccc(F)cc2)c2cccc3cccnc23)cc1	9.7%
Cn1cccc1Cc1nnc(SCC(=O)NCc2ccc3c(c2)OCO3)n1CCc1ccccc1	55% (active)
CC(Oc1ccc(Cl)cc1)c1ccnn1S(C)(=O)=O (centres undefined)	24.4%
Cn1c(SCC(=O)NC2CCCCC2)nnc1-c1cc2ccccc2o1	9.1%
CCOC(=O)c1[nH]c(C)c(C(=O)OCC(=O)N2c3ccccc3CC2C)c1C (centres undefined)	10.7%
COc1ccc(NC(=O)CSc2nc(NS(=O)(=O)c3ccc(C)cc3)cc(=O)[nH]2)cc1	91.7% (active)
COc1ccc(OC)c2[nH]c(=O)c(CCNC(=O)C(C)(C)C)cc12	-7%
Cc1ccc(-c2noc(CSc3nnc(-c4ccccc4)n3C)n2)cc1	88.3% (active)
Cn1c(=O)c(=O)n(C)c2cc(S(=O)(=O)NCCc3ccccc3)ccc21	23.4%
O=C(CNC(=O)c1cc2c(s1)CCC2)Nc1ccccc1Br	30%
CCn1ncc(C2=NOC(C(=O)N3CCN(c4ccccc4)CC3)C2)c1C (centres undefined)	-12.4%
C=CCn1c(COc2ccccc2F)nnc1SCC(=O)N1CC(=O)Nc2ccccc21	12.5%
COC(=O)Nc1sc2nc(C)cc(C)c2c1-n1cccc1	55.1% (active)
COc1ccc(C2CC(c3ccc(C)cc3)Nc3ncnn32)cc1 (centres undefined)	65.4% (active)
CCOC(=O)c1cn(CC(=O)Nc2ccc(C(C)C)cc2)nn1	17.6%
CCOc1ccc(CCNC(=O)C(CC)n2nc(C)n3c(cc4sccc43)c2=O)cc1OCC (centres undefined)	51.6% (active)
Cn1c(CNC(=O)C(C)(C)C)nc2ccccc21	-13.1%
CCCCNC(=O)C1CCCNC1=O (centres undefined)	-10.4%
COc1ccc(-n2ncc3c(N4CCc5ccccc54)ncnc32)cc1	-29.5%
CCN1CCCC1CNC(=O)Cn1cnc2ccc(S(=O)(=O)N3CCC(C)CC3)cc2c1=O (centres undefined)	7.3%
N#CCCN1CCN(S(=O)(=O)c2ccc(S(=O)(=O)NC3CC3)cc2)CC1	9.6%
O=C(Nc1cccc2ncccc12)C(Cl)(Cl)Cl	49.6%
O=C(CSc1nnc(-c2ccncc2)n1C1CCCCC1)Nc1ccccc1	38.6%
c1nnc2c3c4c(sc3ncn12)CCC4	8.2%
